Hits are enriched below; roughly 8.2% of the tested compounds scored in any of these assays.
KB-V1 cytotox: KB-V1 MDR subline cytotoxicity | KB-V1 MDR cells viability, CellTiter-Glo, 72 h | hit rate 3.4% among 400,000 | Potency, µM (top dose mostly 46.1 µM), usual class: cytotoxic; note: % is set by controls: 0 for no effect and ±100 for the full control effect; nearly all actives have a fitted effect of over 60% in size
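Potencies derive from concentration-effect curves fitted to normalized luminescence (CellTiter-Glo) of KB-V1 cells treated for 72 h at 37 degrees C in phenol-red-free DMEM containing 10% FBS.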
KB-3-1 tox: kills parental KB-3-1 adenocarcinoma cells; KB-3-1 viability, CellTiter-Glo ATP luminescence, 72 h; Potency, µM (top dose mostly 46.1 µM), usual class: cytotoxic; hit rate 1.4% among 400,000; AID 1347075; note: % is set by controls: 0 for no effect and ±100 for the full control effect; nearly all actives have a fitted effect of over 60% in size
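Screening of KB-3-1 cells (DMEM, 10% FBS, phenol-red free) ran from lowest to highest compound concentration; after 72 h at 37 °C viability was read luminescently and curves fitted.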
ELG1 repair inh: inhibitors of ELG1-dependent DNA repair in HEK293T cells; HEK293T ELG1-luciferase reporter, luminescence, 16 h; DNA damage induced by 5-fluorouridine; Potency, µM (top dose mostly 46.1 µM), inactives show at the top dose activity change, negative = inhibition, actives largely listed as inhibitors; hit rate 2.3% among 330,000; AID 504467; note: % is set by controls: 0 for no effect and ±100 for the full control effect; nearly all actives have a fitted effect of over 55% in size
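Overnight (16 hr) co-exposure of 2,000 cells/well to 5-fluorouridine and compound at 37 °C preceded detection. Luciferase was quantified via ONE-Glo luminescence; loss of signal denotes inhibition.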
SW480 rerep: DNA re-replication induction in SW480 cells. SW480 DNA re-replication, Hoechst DNA content imaging, 48 h. hit rate 1.8% among 340,000. Potency, µM (series often up to 46.1 µM), for inactives: top-dose re-replication activation, hits mostly activators; note: % of control where 0% means no effect; nearly all actives have a fitted effect of over 55% in size
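Cells (250 per well) received 23 nL compound or DMSO by pin tool and were kept 48 hr at 37 C, 5% CO2. Nuclei were then stained with Hoechst for 40 min and scanned for DNA content.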
MCF10A rereplic: DNA re-replication induction in MCF 10a cells | MCF 10A DNA re-replication, Hoechst nuclear intensity, 48 h | Potency, µM (titrated, usually from 46.1 µM), without a hit: top-dose activity, positive = re-replication, actives largely listed as activators | hit rate 2.9% among 350,000; note: % of control where 0% means no effect; nearly all actives have a fitted effect of over 50% in size
Numbers without * were called inactive; i = inactive; ? = inconclusive; · = no result shown. Calls come from the whole dose curve; as a rule, active = well fitted curve in the direction sought with a large enough effect; inconclusive = small, poorly fitted or top-dose-only effect, or another doubt; inactive = no such curve, though single readings can be large; an effect the other way counts as inactive or inconclusive. Potency is the fitted concentration of half-maximal effect.

SMILES	KB-V1 cytotox	KB-3-1 tox	ELG1 repair inh	SW480 rerep	MCF10A rereplic
CC(=O)Nc1ccc(NS(=O)(=O)c2cc(-c3cnc(C4CC4)o3)ccc2C)cc1	?	i	?	-6.1%	-5.5%
O=C(Nc1cccc(S(=O)(=O)N2CCCC2)c1)c1ccc2c(=O)n3c(nc2c1)CCCCC3	?	?	5.8µM*	0.2%	17.4%
CCOC(=O)N1CCN(C(=O)CSCc2ccc(C)cc2)CC1	i	i	13.3%	0.184µM*	-2.0%
CC(CCc1ccccc1)NC(=O)C(=O)c1c[nH]c2ccccc12 (centres undefined)	i	i	-2.5%	24.3%	10.3µM*
O=[N+]([O-])c1cc(-n2cccc2)ccc1N1CCOCC1	6.51µM*	?	20.8%	-5.8%	-1.5%
Cc1c(NC(=S)/C=C2\N(C)c3ccccc3C2(C)C)c(=O)n(-c2ccccc2)n1C	23.1µM*	i	-20.6%	3.4%	1.5%
Cc1cccc2cc(CN(Cc3nnnn3C3CCCC3)C3CCCCC3)c(=O)[nH]c12	23.1µM*	i	·	?	?
CCCn1c(NCc2ccco2)nc2c1c(=O)n(C)c(=O)n2C	14.6µM*	?	?	-6.7%	0.4%
Cc1nc2c(=O)[nH]n(C)c2nc1C	i	i	·	·	·
CC(C)c1cc(Cn2c3ccccc3c(=O)n2C(C)CBr)on1 (centres undefined)	i	i	·	·	·
O=C(CCc1ccccc1)Nc1ccc(Cl)cn1	?	5.8µM*	?	6.51µM*	5.8µM*
Cc1cc(C)c(NC(=O)CNC(=O)[C@@H]2CCCN2C(=O)c2cccs2)c(C)c1	i	i	8.7%	-31.4%	1.1%
Cc1ccc(NC(=O)COc2ccc(Cl)cc2Cl)cc1S(=O)(=O)N1CCOCC1	?	i	?	-1.0%	10.7%
CCCSc1nnc(NC(=O)Nc2ccc(C)cc2)s1	i	i	1.7%	19.0%	10.4%
CCN(CC)S(=O)(=O)c1ccc2oc(C(=O)N3CCc4ccccc4C3)c(C)c2c1	9.2µM*	?	?	-2.4%	19.5%
CN(Cc1ccc(Cl)c(Cl)c1)C(=O)c1ccccc1SCC(=O)N1CCCC1	?	?	?	0.7%	-15.6%
CN(C)c1ccc(/C=C/c2nc3ccccc3c(=O)n2CCO)cc1	i	i	8.4%	?	16.4µM*
COc1ccc(COCC(O)CN(Cc2ccco2)Cc2ccccc2O)cc1 (centres undefined)	20.6µM*	i	-16.6%	2.4%	7.1%
Brc1cccc(-c2nnc(-c3ccccc3)o2)c1	i	i	?	-1.1%	9.2%
COc1ccc(/C=N/NC(=O)c2[nH]nc3c2CCc2ccccc2-3)cc1OC	i	?	-2.6%	?	5.17µM*
O=C(Nc1ccc2c(c1)N(C1CCCC1)C(=O)c1ccccc1S2)c1ccccc1	i	i	·	·	·
C/C(=N\Nc1ccc([N+](=O)[O-])cc1)c1ccc(N2CCOCC2)cc1	i	i	?	0.1%	-1.1%
COc1ccc(C(=O)/C=C/c2ccc(N3CCCCC3)c([N+](=O)[O-])c2)cc1	?	?	-19.8%	?	8.2µM*
COc1ccc(N2CCN(C(=O)Cc3ccc(Br)cc3)CC2)cc1	20.6µM*	i	?	-8.1%	7.8%
CCCN(CC(=O)Nc1ccccc1C)C(=O)c1ccc(S(=O)(=O)N2CCC(C)CC2)cc1	?	i	12.0%	10.4%	3.7%
SMILES	KB-V1 cytotox	KB-3-1 tox	ELG1 repair inh	SW480 rerep	MCF10A rereplic
Cc1nn(Cc2ccc(Cl)cc2)c(C)c1NC(=O)c1c(-c2ccccc2)noc1C	i	i	13µM*	17.7%	0.4%
O=C(NC1CCCCC1)C(c1ccco1)N(CCc1ccccc1)C(=O)C(F)(F)F (centres undefined)	7.31µM*	?	-0.7%	1.4%	1.7%
O=C(c1cnn(-c2ccc(F)cc2)c1-n1cccc1)N1CCN(c2cccc(Cl)c2)CC1	i	i	·	·	·
COc1ccc(CCNC(=O)c2cc3c(=O)n4ccccc4nc3n(C3CCCCC3)c2=N)cc1	i	i	23.1µM*	2.31µM*	?
O=S(=O)(NCc1ccccc1)c1ccc(NC(=S)NCc2ccco2)cc1	?	i	?	-2.8%	-1.8%
CCN(CC)C(=O)Cn1c(=O)c2ccccc2n2c(=S)sc(-c3cccc(C)c3)c12	2.91µM*	i	5.3%	-95.3%	1.2%
O=C(NNC(=O)c1ccncc1)Nc1ccc(Cl)cc1	i	i	·	1.6%	0.0%
CN(C)c1ccc(NC2=C(Cl)C(=O)c3ccccc3C2=O)cc1	i	?	?	2.91µM*	4.11µM*
C[C@]12c3[nH]c4ccccc4c3CCN1C(=O)C(CC(=O)NCC13CC4CC(CC(C4)C1)C3)C[C@@H]2C(=O)N1CCCCC1 (some centres undefined)	i	i	?	17.1%	8.6%
Cc1ccc(OCCN2CCN(c3nc(NCc4ccco4)c4ccccc4n3)CC2)cc1	16.4µM*	?	-25.4%	?	14.6µM*
COC(=O)[C@@]12OC[C@]34[C@H]([C@@H](O)[C@@H]1O)[C@@]1(C)C(=O)C(O[C@@H]5OC(CO)[C@@H](O)[C@@H](O)[C@@H]5O)=C[C@@H](C)[C@@H]1C[C@H]3OC(=O)[C@H](OC(=O)/C=C(\C)C(C)(C)OC(C)=O)[C@@H]24 (some centres undefined)	i	?	6.51µM*	-5.5%	22.6%
NC(=O)C1(N2CCCCC2)CCN(CC(=O)Nc2ccc(Oc3ccccc3)cc2)CC1	13µM*	?	·	7.1%	3.1%
N#Cc1ccc(S(=O)(=O)N2CCN(c3nc(-c4cccs4)nc4ccccc34)CC2)cc1	i	?	·	·	·
O=C(C[n+]1ccccc1)c1ccc(O)c(O)c1	i	i	·	·	·
CN(C)c1cc[n+](CC(=O)Nc2cc(C(F)(F)F)ccc2Cl)cc1	i	i	-8.5%	?	?
Cc1cc(C)cc(OCC(O)CN2CCC(CN3C(=O)c4cccc5cccc(c45)C3=O)CC2)c1 (centres undefined)	5.8µM*	?	?	17.2%	?
Cn1c(SCC(=O)NCc2ccccc2)nc2ccccc21	14.6µM*	i	0.3%	-3.8%	14.2%
CC(NC(=O)CSc1nc2ccccc2n1C)c1ccccc1 (centres undefined)	i	i	-0.4%	-11.8%	0.6%
CCc1ccc(CNC(=O)c2nn(C)c3c2CS(=O)(=O)c2ccccc2-3)cc1	i	i	?	-11.1%	-2.0%
Cc1cccc(-c2nc(CSCC(=O)NCCCN3CCOCC3)c(C)o2)c1	?	i	-0.5%	4.6%	17.1%
Cc1oc2ccc(O)c(CN3CCN(C)CC3)c2c1C(=O)Nc1cccc(C(F)(F)F)c1	i	i	·	·	·
O=C(c1noc2c1CCCC2)N1CCC(CO)(Cc2ccccc2Cl)CC1	i	i	20.6µM*	0.7%	?
CSc1ccc(/C=C2\C=Cc3ccc([N+](=O)[O-])cc32)cc1	?	i	·	·	·
